ChEMBL document CHEMBL3988442, “University of Dundee, Small-Polar-MMV Screening Library” (2021)
Screen size: about 48,000 compounds; about 13,000 (27%) showed an effect of 50% or more. The list shows a part of the results.

What follows are molecules tested on Wolbachia pipientis (assay: Anti-Wolbachia Cell-Based Screen). Conditions: 5 µM.
Assay type: functional
Set-up: scale not given: in the data most compounds retested in dose-response had high values

**Q.** Which “Percent Effect” value does the source give for Cc1ccc(CN2CCC3(C2)C(=O)N(CC(C)C)c2ccccc23)s1 (centres undefined) here?
**A.** Its value is 8.577%.

**Q.** Which “Percent Effect” value does the source give for CCc1ccc(NC(=O)N2Cc3c(CN(C)C)nn(C)c3C2)cc1.O=C(O)C(F)(F)F here?
**A.** The value was -20.31%.

**Q.** For CC1CCCCN1Cc1nc(Cc2ccccc2)no1 (centres undefined), which “Percent Effect” value is on record?
**A.** The value was -14.27%.

**Q.** Which “Percent Effect” value does the source give for CS(=O)(=O)CCC(=O)NC1(c2cccc(Br)c2)CC1 here?
**A.** Its value is -24.79%.

**Q.** COCC(=O)N1CCC2(CCCN(Cc3cnn(C)c3)C2)C1 (centres undefined) was tested. Which “Percent Effect” value did it give?
**A.** The value was 0.82%.

**Q.** How did the “Percent Effect” value turn out when Cc1nn(C)c(N(C)C)c1CNCCC(=O)NC1CCCC1 was run?
**A.** Its value is 122.8%.

**Q.** For Cc1cnn(-c2cccc(N3CCCC3)n2)c1, which “Percent Effect” value is on record?
**A.** Its value is 2.122%.

**Q.** O=C(CCc1cc2n(n1)CCCN(CCc1ccccc1)C2)NC1CC1 was tested. Which “Percent Effect” value did it give?
**A.** Its value is 113.2%.

**Q.** For N[C@H]1CN(S(=O)(=O)N2CCCC2)C[C@@H]1c1ccccc1, which “Percent Effect” value is on record?
**A.** The value was -9.902%.

**Q.** COc1ccc(OC)c(NC(=O)NCC(O)c2ccc(F)c(F)c2)c1 (centres undefined) was tested. Which “Percent Effect” value did it give?
**A.** The value was 19.22%.

**Q.** With Cn1ccnc1CN1CCC2(COCCN(Cc3ccsc3)C2)C1 (centres undefined) as the molecule, how does the “Percent Effect” value read?
**A.** Its value is 14.38%.

**Q.** With COC(=O)c1sc2nc3c(c(C(F)(F)F)c2c1N)CN(C(C)=O)CC3 as the molecule, how does the “Percent Effect” value read?
**A.** Its value is 5.653%.

**Q.** With CCCOc1ccc2ccccc2c1CN1CC[C@@]2(O)CCNC[C@H]2C1 as the molecule, how does the “Percent Effect” value read?
**A.** Its value is 3.118%.

**Q.** CCn1cc(C(=O)N2CCCN(c3cccnn3)CC2)c2ccccc21 was tested. Which “Percent Effect” value did it give?
**A.** Its value is -8.81%.

**Q.** With Cc1cnccc1-c1cnn(CCNC(=O)c2ccncc2)c1C1CC1.Cl as the molecule, how does the “Percent Effect” value read?
**A.** The value was 189.5%.

**Q.** Cc1ccc(S(C)(=O)=O)cc1C(=O)NS(=O)(=O)c1cccs1 was tested. Which “Percent Effect” value did it give?
**A.** Its value is 20%.

**Q.** For CN(C)CCNc1cc(-c2ncccc2Cl)c2cc[nH]c2n1, which “Percent Effect” value is on record?
**A.** The value was -5.947%.

**Q.** How did the “Percent Effect” value turn out when CCC(CC)NC(=O)c1ccc2c(c1)C(c1nc[nH]n1)CN2S(C)(=O)=O (centres undefined) was run?
**A.** The value was -0.8083%.

**Q.** For CN(CCO)Cc1nnc(C2CCN(C(=O)c3cccn3C)CC2)n1C, which “Percent Effect” value is on record?
**A.** Its value is -1.148%.

**Q.** CC(C)NC(=O)c1sc2ccccc2c1[C@H]1CC[C@H](CN)CC1.Cl was tested. Which “Percent Effect” value did it give?
**A.** The value was 141.4%.

**Q.** How did the “Percent Effect” value turn out when CCC(CC)CNC(=O)N(C)C(C)c1ccccn1 (centres undefined) was run?
**A.** Its value is -0.07078%.

**Q.** For Cc1c(F)cccc1CN1CCn2nc(CNC(=O)N(C)C)cc2C1, which “Percent Effect” value is on record?
**A.** Its value is 9.061%.

**Q.** For O=C1CCC2(CCCN(C(=O)c3ccoc3)C2)CN1Cc1ccncc1 (centres undefined), which “Percent Effect” value is on record?
**A.** Its value is 9.259%.

**Q.** With CC(C)c1n[nH]c(C2CN(CC(=O)N(C)Cc3ccco3)CCO2)n1 (centres undefined) as the molecule, how does the “Percent Effect” value read?
**A.** The value was -2.203%.

**Q.** How did the “Percent Effect” value turn out when CN(C)[C@H]1CCCCN(C(=O)CCc2csc(N)n2)C1 was run?
**A.** Its value is -1.322%.

**Q.** For CCN(Cc1cc(-c2ccccn2)no1)C1CCS(=O)(=O)C1 (centres undefined), which “Percent Effect” value is on record?
**A.** The value was -17.52%.

**Q.** Which “Percent Effect” value does the source give for Cc1ccc(-n2nnc(C(=O)NCC(F)(F)F)c2C2CC2)cc1 here?
**A.** The value was 125.2%.

**Q.** With Cc1nccn1-c1ccc(=O)n(CCNC(=O)c2cccs2)n1 as the molecule, how does the “Percent Effect” value read?
**A.** Its value is 125.6%.

**Q.** How did the “Percent Effect” value turn out when O=S(=O)(c1cccc(Cl)c1)N1CCCC(Cn2cncn2)C1 (centres undefined) was run?
**A.** Its value is -2.672%.

**Q.** CCOCC1CN(S(=O)(=O)CC)Cc2nn(C)cc21 (centres undefined) was tested. Which “Percent Effect” value did it give?
**A.** The value was -1.442%.

**Q.** How did the “Percent Effect” value turn out when O=C(c1ccc[nH]1)N1Cc2nccn2CC(Cn2ncccc2=O)C1 (centres undefined) was run?
**A.** The value was 107.9%.

**Q.** COc1cccc(CN2CCN(c3cccc(C(C)C)n3)CC2)c1F was tested. Which “Percent Effect” value did it give?
**A.** The value was 77.06%.

**Q.** With CCc1nc(C(=O)N2CCN(Cc3ccc(Cl)cc3)CC2)c[nH]1 as the molecule, how does the “Percent Effect” value read?
**A.** The value was 7.187%.

**Q.** For CCCc1n[nH]c(C2CN(CCc3cccs3)CCO2)n1 (centres undefined), which “Percent Effect” value is on record?
**A.** Its value is 119.2%.
